# Results taken from PubChem BioAssay (NCATS).
# Where “and” joins values, the source holds several entries; their conditions need not be identical. Equal values may be shown once. Results filed as inconclusive are left out. Entries that show only a call come without a potency. Calls of active or inactive are those of the source. Calls follow the shape of the dose curve; as a rule, active = well fitted curve in the direction sought with a large enough effect; inconclusive = small, poorly fitted or top-dose-only effect, or another doubt; inactive = no such curve, though single readings can be large; an effect the other way counts as inactive or inconclusive.
# Tests used:
# [1] = NS1 protein of Zika virus - qHTS assay to identify small molecule inhibitors in human HEK 293 cells (AID 1347053); also: nearly all actives have a fitted effect of over 55% in size
# Summary of the method: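 Read-out is a two-antibody TR-FRET for ZIKV NS1, normalized between uninfected cells and infected cells. Compound added 1 h before MR766 infection at MOI 0.5; human HEK 293 cells incubated 24 h, 37 C.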
# [2] = qHTS of pediatric cancer cell lines to identify multiple opportunities for drug repurposing: Primary screen for TC32 cells (AID 1347089); also: nearly all actives have a fitted effect of over 60% in size
# Summary of the method: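 Luminescent CellTiter-Glo read-out of metabolically active TC32 cells after 48 h compound exposure. Primary: MIPE 11-point, 0.78 nM–46 µM; NPC 8-point, 0.59 nM–46 µM. Confirmatory: 11-point dilutions.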
# [3] = qHTS of pediatric cancer cell lines to identify multiple opportunities for drug repurposing: Primary screen for DAOY cells (AID 1347090); also: nearly all actives have a fitted effect of over 55% in size
# Summary of the method: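 Cell viability, CellTiter-Glo luminescence; 500-1,000 cells/well, 8- or 11-point titration, 48 h compound exposure at 37 degrees C, 5% CO2. Controls: DMSO neutral, bortezomib 2.3 µM final as positive.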
# Potency is read from the fitted curve at half-maximal effect.
SMILES,Potency [1],Potency [2],Potency [3]
c1ccc2c(-c3cnn4cc(-c5ccc(N6CCNCC6)cc5)cnc34)ccnc2c1,4.18 µM (active),inactive,–
CCOC(=O)C1=C(N)Oc2ccc(Br)cc2C1C(C#N)C(=O)OCC (stereo unspecified),inactive,inactive,–
CCN(CC)CCOc1ccc(C(=C(Cl)c2ccccc2)c2ccccc2)cc1,inactive,inactive,inactive
N[C@@]1(C(=O)O)CS(=O)(=O)[C@H]2[C@H](C(=O)O)[C@H]21,inactive,inactive,inactive
CC(C)(Cc1ccc2ccccc2c1)NC[C@@H](O)COc1cccc(Cl)c1C#N,inactive,inactive,inactive
NC(=O)[C@@H](CCC(F)(F)F)N(Cc1ccc(-c2ncon2)cc1F)S(=O)(=O)c1ccc(Cl)cc1,inactive,inactive,–
CCC(=O)NC[C@H](Cc1ccc(OCCc2nc(-c3ccccc3)oc2C)cc1)NC(C)=CC(=O)c1ccc(C(F)(F)F)cc1,16.6 µM (active),inactive,–
CNC(=O)c1ccc2cc(C3(O)CCn4cncc43)ccc2c1 (stereo unspecified),inactive,inactive,inactive
CC(C)(C)C(=O)Oc1ccc2c(c1)nc(NC(=O)c1cccc([N+](=O)[O-])c1)n2CCCO,inactive,inactive,–
CC(C)C(C)C=CC(C)C1CCC2C3=CC=C4CC(O)CCC4(C)C3CCC21C (stereo unspecified),inactive,inactive,inactive
Cn1cc(C=C2C(=O)Nc3cccnc32)c2ccccc21,inactive,inactive,inactive
O=C(O)c1ccc(-c2cc3cccnc3c(-c3ccc4nonc4c3)n2)cc1,23.5 µM (active),inactive,inactive
c1cc(-c2sc(-c3ccncc3)c(-c3ccncc3)c2-c2ccncc2)ccn1,inactive,inactive,–
CC(=NNC(=S)N1CCC1)c1ccccn1,16.6 µM (active),41.5 nM (active),–
CC(C)(C)COc1ccc(-n2cc(C(=O)O)cn2)cc1C#N,inactive,inactive,inactive
CC(C)=CC[C@@H](O)C1=CC(=O)c2c(O)ccc(O)c2C1=O,inactive,inactive,–
CC1(C)CCC(CN2CCN(c3ccc(C(=O)NS(=O)(=O)c4ccc(NCC5CCOCC5)c([N+](=O)[O-])c4)c(Oc4cnc5[nH]ccc5c4)c3)CC2)=C(c2ccc(Cl)cc2)C1,inactive,inactive,14.8 µM (active)
Nc1ncnc2c1ncn2[C@@H]1O[C@H](CO)C[C@@H]1O,inactive,inactive,–
COc1ccc2c3c1OC1C[C@@H](O)C=C[C@@]31CCN(C)C2 (stereo partly specified),inactive,inactive,–
CC(=O)Nc1ccc([C@H](C)C(=O)Nc2ncc(C(C)C)s2)cc1,3.72 µM (active),16500 nM (active),1.48 µM (active)
C[C@@H](O)[C@H]1C(=O)N2C(C(=O)O)=C(S[C@@H]3CN[C@H](C(=O)N(C)C)C3)[C@H](C)[C@H]12,inactive,inactive,inactive

SMILES,Potency [1],Potency [2],Potency [3]
O=C1NC(=O)C(=Cc2cccc(C(F)(F)F)c2)S1,inactive,inactive,–
NC[C@@H]1O[C@@H](O[C@H]2[C@@H](O)[C@H](O[C@@H]3[C@@H](O)[C@@H](N)C[C@H](N)[C@H]3O[C@H]3O[C@H](CN)[C@@H](O)[C@@H](O)[C@H]3N)O[C@H]2CO)[C@H](N)[C@@H](O)[C@@H]1O,inactive,inactive,inactive
COc1cc(NC(=O)c2ccc(-c3ccc(Cl)cc3)o2)cc(OC)c1,inactive,inactive,2.96 µM (active)
CN(C[C@@H]1COCCO1)S(=O)(=O)Nc1ccc2ccc3ncc(-c4cnn(C)c4)cc3c(=O)c2c1,inactive,inactive,–
Nc1ncnc2ccccc12,inactive,inactive,18.7 µM (active)
COc1ncc(-c2ccc3nccc(-c4ccnnc4)c3c2)cc1NS(=O)(=O)c1ccc(F)cc1F,0.0418 µM (active),–,4.69 µM (active)
Cn1c(N2CCCCS2(=O)=O)nc(C(=O)NCc2ccc(F)cc2)c(O)c1=O,inactive,inactive,inactive
CON=C(C(=O)N[C@@H]1C(=O)N2C(C(=O)OCOC(=O)C(C)(C)C)=C(C=Cc3scnc3C)CS[C@H]12)c1csc(N)n1,inactive,inactive,inactive
CC1(C)O[C@H]2C[C@@H]3[C@H]4CCC5=CC(=O)C=C[C@]5(C)[C@@]4(F)[C@@H](O)C[C@]3(C)[C@]2(C(=O)CO)O1,inactive,inactive,inactive
Clc1ccc(-c2nc3sccn3c2C=NOCc2ccc(Cl)c(Cl)c2)cc1,inactive,inactive,inactive
COc1cc2nc(-c3ccc(N4CCN(C)CC4)cc3)nc(NCCN3CCOCC3)c2cc1OC,0.332 µM (active),523 nM (active),0.0743 µM (active)
O=C(O)c1cc(-c2ccccc2)nc2ccccc12,inactive,inactive,inactive
CC(C)C(=O)Oc1ccc(CO)cc1[C@H](CCN(C(C)C)C(C)C)c1ccccc1,inactive,–,inactive
N#C[C@H]1C[C@H]2C[C@@H]2N1C(=O)[C@@H](N)C12CC3CC(CC(O)(C3)C1)C2,inactive,inactive,inactive
N#Cc1ccc(NC(=O)Nc2ccccc2Br)c2n[nH]nc12,inactive,inactive,inactive
O=C(N[C@@H](c1ccccc1)[C@@H]1CCCCN1)c1cccc(C(F)(F)F)c1Cl,inactive,inactive,inactive
O=C(O)CCC1CCC(c2cc(F)ccc2F)(S(=O)(=O)c2ccc(Cl)cc2)CC1 (stereo unspecified),inactive,inactive,11.8 µM (active)
CC(C)(C)NC(=O)Nc1cccc(Nc2ncc(F)c(NC(C)(C)CO)n2)c1,inactive,–,inactive
O=c1c(-c2ccc(O)cc2)coc2cc(O[C@@H]3O[C@H](CO)[C@H](O)[C@H](O)[C@H]3O)ccc12,inactive,inactive,inactive
CC(C)n1nc(-c2ccc3oc(N)nc3c2)c2c(N)ncnc21,0.0209 µM (active),11.7 nM (active),0.0148 µM (active)
CC[C@]1(O)C[C@@H]2CN(CCc3c([nH]c4ccccc34)[C@@](C(=O)OC)(c3cc4c(cc3OC)N(C)[C@H]3[C@@](O)(C(=O)OC)[C@H](OC(C)=O)[C@]5(CC)C=CCN6CC[C@]43[C@@H]65)C2)C1,inactive,118 nM (active) and 592 nM (active),26.6 nM (active) and 133 nM (active)
